Where “and” joins values, the source holds several entries; their conditions need not be identical. Equal entries are not always repeated. Records with an inconclusive call do not appear. A number with no mark means an inactive call. Calls of active or inactive are those of the source. Calls follow the shape of the dose curve; as a rule, active = well fitted inhibition curve with a large enough effect in the repeat runs; inconclusive = weak or mixed curves; inactive = no such curve, though single readings can be large or run the other way.
Molecular target: Androgen receptor (Homo sapiens) (UniProt P10275)
Experiment: qHTS assay to identify small molecule antagonists of the androgen receptor (AR) signaling pathway using the MDA cell line in the presence of 0.5 nM R1881 (AID 1259243); also: nearly all actives have a fitted effect of over 50% in size
Conditions: MDA-kb2 MMTV-luciferase, R1881 0.5 nM, 16 h; series mostly up to 92.4 µM; activity, negative = inhibition: at the top concentration
Description: U.S. Tox21 Program National Center for Advancing Translational Sciences [NCATS] NIH Chemical Genomics Center [NCGC] U.S. Environmental Protection Agency [EPA] National Institutes of Environmental Health Sciences [NIEHS] National Toxicology Program [NTP] U.S. Food and Drug Administration [FDA] Tox21 Assay Overview: Androgen receptor (AR) is an important member of the nuclear receptor family. Its signaling plays a critical role in AR-dependent prostate cancer and other androgen related diseases. Considerable attention has been given in the past decades to develop methods to study and screen for the environmental chemicals that have the potential to interfere with metabolic homeostasis, reproduction, developmental and behavioral functions. Therefore AR binding assay for screening androgen antagonists can be used to identify potential endocrine disruptors. MDA-kb2 cells (from ATCC, deposited by Wilson et al.) were used to screen for AR inhibitors against Tox21 compound libraries. These cells are human breast carcinoma cells that were stably transfected with a luciferase reporter gene under control of the MMTV promoter that contains response elements for both androgen receptor (AR) and glucocorticoid receptor (GR). The current screening for identification of AR inhibitors against Tox21 libraries used lower concentration (0.5 nM) of R1881 as a stimulator.
Tox21 Assay Protocol Summary: MDA-kb2 cells (cells cultured without CO2) were dispensed at 3,000 cells/well in 4 uL of culture medium into white wall/solid-bottom 1536-well plates (Corning Life Sciences, Corning, NY) using a Multidrop Combi (ThermoFisher Scientific, Waltham, MA) dispenser. After the assay plates were incubated at a 37C and 0% CO2 for 5 hr, 23 nL of compounds dissolved in DMSO, positive controls or DMSO only was transferred to the assay plate by a Pintool station (Kalypsys, San Diego, CA). The transfer of compounds was followed by the addition of 1 uL of 0.5 nM (final concentration) agonist (R1881)/culture medium using a Flying Reagent Dispenser (FRD, Aurora Discovery, San Diego, CA). The plates were incubated at 37C and 0% CO2 for 16 hr. For luciferase reporter gene assay, 4 uL of ONE-Glo reagent (Promega Corporation, Madison, WI) was added to each well using the FRD and after 30 min incubation at room temperature luminescence intensity was measured using ViewLux plate reader (PerkinElmer, Shelton, CT).
% is scaled to controls: 0 for no effect and ±100 for the full control effect; potency is read from the fitted curve at half-maximal effect.

Sequence of Androgen receptor (Homo sapiens) (P10275 whole entry, looked up): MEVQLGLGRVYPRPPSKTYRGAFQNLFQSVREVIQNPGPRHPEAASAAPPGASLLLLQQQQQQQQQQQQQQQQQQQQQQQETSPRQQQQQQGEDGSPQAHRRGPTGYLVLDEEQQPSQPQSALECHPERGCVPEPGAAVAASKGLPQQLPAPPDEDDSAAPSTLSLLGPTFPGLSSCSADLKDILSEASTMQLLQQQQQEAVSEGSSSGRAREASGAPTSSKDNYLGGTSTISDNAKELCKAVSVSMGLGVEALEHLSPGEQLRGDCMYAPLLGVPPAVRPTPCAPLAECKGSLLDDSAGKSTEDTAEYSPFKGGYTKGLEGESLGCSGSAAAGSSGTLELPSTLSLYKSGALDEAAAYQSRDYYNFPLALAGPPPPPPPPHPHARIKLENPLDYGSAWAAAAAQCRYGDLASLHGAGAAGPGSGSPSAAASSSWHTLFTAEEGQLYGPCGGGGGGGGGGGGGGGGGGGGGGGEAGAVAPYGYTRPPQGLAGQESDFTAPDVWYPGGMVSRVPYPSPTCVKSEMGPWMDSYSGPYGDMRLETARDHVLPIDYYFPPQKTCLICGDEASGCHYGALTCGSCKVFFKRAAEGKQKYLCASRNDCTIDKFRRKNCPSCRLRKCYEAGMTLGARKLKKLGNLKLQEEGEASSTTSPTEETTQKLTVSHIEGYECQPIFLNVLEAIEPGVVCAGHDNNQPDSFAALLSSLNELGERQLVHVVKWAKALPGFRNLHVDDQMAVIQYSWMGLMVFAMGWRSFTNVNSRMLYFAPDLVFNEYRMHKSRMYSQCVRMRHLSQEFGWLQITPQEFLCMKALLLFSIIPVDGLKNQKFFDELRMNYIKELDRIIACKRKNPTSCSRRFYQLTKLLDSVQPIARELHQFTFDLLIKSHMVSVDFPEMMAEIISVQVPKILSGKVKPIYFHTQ

Row | Compound | activity, negative = inhibition | Potency
1 | C=C/C=C/C=C/CCCCC | 3% [at 19 µM] | 
2 | Cc1ccc(O)cn1 | -4.81% | 
3 | CCc1cccc(CC)c1NC(=O)C(=O)O | 7.1% | 
4 | O=C1NCCN1CCN1CCC(c2cn(-c3ccc(F)cc3)c3ccc(Cl)cc23)CC1 |  | 11.9 µM (active)
5 | C[C@H]1O[C@@H](O[C@H]2[C@@H](O)C[C@H](O[C@H]3[C@@H](O)C[C@H](O[C@H]4CC[C@@]5(C)[C@H](CC[C@@H]6[C@@H]5C[C@@H](O)[C@]5(C)[C@@H](C7=CC(=O)OC7)CC[C@]65O)C4)O[C@@H]3C)O[C@@H]2C)C[C@H](O)[C@@H]1O |  | inactive
6 | O=C1C=CC(=O)N1c1ccccc1 |  | 30.6 µM (active)
7 | C=C1C(C)(C)[C@@]2(Cl)C(Cl)[C@]1(Cl)C(Cl)(Cl)C2(Cl)Cl (stereo not given in full) |  | 60 µM (active)
8 | C[Si](C)(C)Cl | -2.4% | 
9 | CC1=C(/C=C/C(C)=C/C=C/C(C)=C/C(=O)Nc2ccc(O)cc2)C(C)(C)CCC1 |  | 55.9 µM (active) and 18.8 µM (active)
10 | OCCCS | -3.48% | 
11 | Cc1cnccn1 | 0.227% | 
12 | CC(C)=CCCC(C)O (stereo not given) | 7.07% | 
13 | CC(=O)C=O | 11.6% | 
14 | CCC(C)(C)c1cc(O)c(C(C)(C)CC)cc1O |  | 17.2 µM (active)
15 | C[C@@H]1CC[C@H]2C(C)(C)[C@H]3C[C@@]12CC[C@@]3(C)O | -3.78% | 
16 | CN1CCN(C2Cc3ccccc3Sc3ccc(Cl)cc32)CC1 (stereo not given) |  | 29.8 µM (active)
17 | C=CC(=O)OCCC#N | 32.4% | 
18 | Cc1ccc(-n2[nH]c(C)c(N=Nc3cccc(-c4cccc(C(=O)O)c4)c3O)c2=O)cc1C | -21.6% [at 42.5 µM] | 
19 | CCCCCCCC(OC)OC | 0.741% [at 42.5 µM] | 
20 | Clc1ccc(C(Cn2ccnc2)OCc2c(Cl)cccc2Cl)c(Cl)c1 (stereo not given) |  | 8.41 µM (active)

Row | Compound | activity, negative = inhibition | Potency
21 | CCC1CCCCC1 | 1.2% | 
22 | O=C(Oc1ccccc1)c1cccc(C(=O)Oc2ccccc2)c1 | 86.8% | 
23 | C#CC(O)CCC (stereo not given) | 4.8% | 
24 | CC(C)(C)c1n[nH]c(=O)n(N)c1=O | 3.86% | 
25 | Cn1cccc1 | -2.64% | 
26 | CCCCCCCCC(C)=O | 0.45% | 
27 | CCCCOCC | 11% | 
28 | C[Si](C)O[Si](C)C | 45.2% | 
29 | CC(C)(C)c1cc(CCC(=O)NCCCCCCNC(=O)CCc2cc(C(C)(C)C)c(O)c(C(C)(C)C)c2)cc(C(C)(C)C)c1O | -13.9% | 
30 | CC1=CP(=O)(c2ccccc2)CC1 (stereo not given) | -3.73% | 
31 | CCN1CCN(c2cc(-c3ccc(F)cc3)c3c(n2)CCCCCC3)CC1 | -22% [at 19 µM] | 
32 | NC(=O)c1nc(-c2cccc(-c3cc(F)ccc3OCC(F)(F)C(F)(F)F)c2)n[nH]1 |  | 54.5 µM (active)
33 | CCc1ccc(C)nc1 | 15.9% | 
34 | Oc1cc2ccccc2cc1O |  | 30.6 µM (active)
35 | CC1(C)COCN1 | 9.38% | 
36 | CC1CNCC(C)O1 (stereo not given) | 7.35% | 
37 | C=CC(=O)OCCN(CC)CC | 24% | 
38 | Cc1cn[nH]c1 | -1.71% [at 42.5 µM] | 
39 | CC(=O)O[C@@H]1C[C@@H]2CC[C@@]1(C)C2(C)C | 13.6% | 
40 | COC(=O)C1=C(C)NC(C)=C(C(=O)OCCCN2CCC(c3ccccc3)(c3ccccc3)CC2)C1c1cccc([N+](=O)[O-])c1 (stereo not given) |  | 21.1 µM (active)
